Screening data (PubChem BioAssay)
Sampled rows, rich in hits. Any-hit rate of the full collection: about 0.38%.
EPAC2 agonist: qHTS for Agonist of cAMP-regulated guanine nucleotide exchange factor 4 (EPAC2): primary screen. Rap guanine nucleotide exchange factor 4 (Homo sapiens), Q8WZA2. EPAC2 activation, biochemical qHTS; response scale: 100% = 6.5 mM cAMP response. Potency, µM (doses to about 154 µM), actives largely listed as activators. 360,000 tested, 0.079% active. AID 720711, 2013; also: nearly all actives have a fitted effect of over 50% in size
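Nucleotide exchange monitored as fluorescence drop when BODIPY-GDP leaves Rap1B. Reaction: 100 nM EPAC2, 250 nM RAP1B-BODIPY-GDP, 50 uM GDP, room temperature, kinetic read over 30 min. Activity expressed relative to 6.5 mM cAMP.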
EPAC2 antagonist: qHTS for Antagonist of cAMP-regulated guanine nucleotide exchange factor 2 (EPAC2): primary screen; Potency, µM (highest dose often 114 µM), actives largely listed as inhibitors; AID 720708, 2013; EPAC2 GEF exchange of Rap1B-BODIPY-GDP, fluorescence; 360,000 tested, 0.18% active; also: nearly all actives have a fitted effect of over 45% in size
EPAC1 antag: qHTS for Antagonist of cAMP-regulated guanine nucleotide exchange factor 3 (EPAC1): primary screen | EPAC1 GEF assay, Rap1b-BODIPY-GDP exchange fluorescence | Potency, µM (titrated, usually from 115 µM), hits mostly inhibitors | 360,000 tested, 0.14% active | Rap guanine nucleotide exchange factor 3 (Homo sapiens), O95398; also: nearly all actives have a fitted effect of over 50% in size
EPAC1 agonist: qHTS for Agonist of cAMP-regulated guanine nucleotide exchange factor 3 (EPAC1): primary screen; EPAC1 agonist qHTS, biochemical assay; response scale: 100% = response to 6.5 mM cAMP; Potency, µM (series often up to 154 µM), actives largely listed as activators; 360,000 tested, 0.073% active; AID 720707, 2013; also: nearly all actives have a fitted effect of over 60% in size
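Normalized to 6.5 mM cAMP, activity reflects EPAC1-catalysed release of BODIPY-GDP from Rap1B, followed kinetically over 30 min at 480 nm excitation, 540 nm emission. Reaction contained 100 nM EPAC1, 250 nM Rap1B-BODIPY-GDP, 50 uM GDP.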
Hits are given with their value; . = inactive; ? = inconclusive. Calls follow the shape of the dose curve; as a rule, active = well fitted curve in the direction sought with a large enough effect; inconclusive = small, poorly fitted or top-dose-only effect, or another doubt; inactive = no such curve, though single readings can be large; an effect the other way counts as inactive or inconclusive.

SMILES | EPAC2 agonist | EPAC2 antagonist | EPAC1 antag | EPAC1 agonist
O=C(N/N=C/c1ccc(O)c(O)c1)c1ccc(CSc2cccc3cccnc23)cc1 | . | . | 35.5µM | .
c1ccc(CSc2nc3ncccn3n2)cc1 | . | . | . | .
CC(CC(=O)Nc1ccc(Cl)c(S(=O)(=O)N2CCOCC2)c1)c1ccccc1 (stereo not drawn) | . | . | . | 22µM
Cc1[nH]c(=O)sc1C(=O)NCc1ccc([N+](=O)[O-])cc1 | . | . | . | .
O=c1c(O)cccc2cc(O)c(O)c(O)c12 | . | . | 12.6µM | .
CCCNC(=O)c1ccc2c(=O)c(O)c(-c3ccsc3)[nH]c2c1 | 89µM | . | . | .
CN1CC=C2C(C#N)=C(N)C(C#N)(C#N)C(c3ccsc3)C2C1 (stereo not drawn) | ? | . | ? | 63.1µM
COC(=O)CCN1CCC2CC1c1cc(N3CCCCC3)ccc12 (stereo not drawn) | . | . | . | .
COc1cc(/C=C2\COC/C(=C\c3ccc(O)c(OC)c3)C2=O)ccc1O | . | . | 89.1µM | .
Cc1cccc(Cn2cc(/C=C/[N+](=O)[O-])c3ccccc32)c1 | ? | . | . | .
CCN1C=C(C(C)=O)C(=O)CC1 | . | . | . | .
COc1cc2c(cc1OC)-c1cc(NC3CCCCC3)nc(=O)n1CC2 | 6.3µM | . | . | .
CSC1=NSC2=NC(=O)/C(=C\c3coc4ccccc4c3=O)C(=N)N12 | ? | . | . | 63µM
CCOC(=O)c1ccc(N2C(=O)[C@@H](c3ccccc3)[C@H]2c2ccccc2)cc1 | . | . | . | .
CCc1nnc(NS(=O)(=O)c2ccc(NC(=S)NC(=O)/C=C/c3ccc(C(C)C)cc3)cc2)s1 | . | ? | 79.4µM | .
C[C@@H]1CN([C@@H](C)CO)C(=O)c2cc(Br)cnc2O[C@H]1CN(C)C(=O)Nc1ccc(F)cc1 | . | . | . | .
O=C(NC1CCCC1)c1cccc2c1C(=O)c1ccc(N3CCCCC3)cc1S2(=O)=O | 56µM | . | . | ?
CCc1nnc(NS(=O)(=O)c2ccc(NC(=S)NC(=O)c3ccccc3)cc2)s1 | . | . | . | .
N=C1/C(=C\c2coc3ccc(O)cc3c2=O)C(=O)N=C2SC=CN12 | 63µM | . | . | 89µM
CCCCNC(=O)c1onc(CS(=O)(=O)c2ccccn2)c1C(=O)NCCCC | . | . | . | .
COc1ccccc1C(=O)NCC(=O)N1CCN(c2ncccn2)CC1 | . | . | . | .
CCC(C)N(C(=O)COC(=O)c1ccc(N)c([N+](=O)[O-])c1)C1CCS(=O)(=O)C1 (stereo not drawn) | . | . | . | .
CCN(CC)c1c(C)nc2ccc(C(=O)NCc3ccc4c(c3)OCO4)cn12 | . | . | . | .
O=S(=O)(Nc1cc(Sc2ncn[nH]2)c(O)c2ccccc12)c1ccccc1 | . | ? | ? | .
CC(C)(C)c1ccc(OCCC(=O)OCC(=O)Nc2ccc(N3CCOCC3)cc2)cc1 | . | . | . | 71µM
SMILES | EPAC2 agonist | EPAC2 antagonist | EPAC1 antag | EPAC1 agonist
O=C(CSc1nc2ccccc2o1)N/N=C/c1ccc(O)c(O)c1 | . | . | 50.1µM | .
N=C1/C(=C/c2coc3ccccc3c2=O)C(=O)N=C2SC(c3ccco3)=NN12 | 100µM | . | . | 89µM
NS(=O)(=O)c1ccc(N2CCOCC2)c(C(=O)NCCCSc2ccccc2)c1 | . | . | . | .
CN1CC=C2C(C#N)=C(N)C(C#N)(C#N)[C@H](c3cccc(Cl)c3)C2C1 (stereo partly drawn) | ? | . | . | ?
O=C(O)CSc1cc(NS(=O)(=O)c2ccc(Br)cc2)c2ccccc2c1O | . | ? | 56.2µM | .
C[C@H](CO)N1C[C@H](C)[C@@H](CN(C)S(=O)(=O)c2ccc(Oc3ccccc3)nc2)OCc2cn(nn2)CCCC1=O | . | . | . | .
